# Compound activity as filed in PubChem.
# The entries come from a sample that favours hits as a whole.
# RBX1-CUL1 inh: human ROC1-CUL1 E3 ligase inhibition. in vitro K48 di-Ub FRET, acceptor:donor ratio, 45 min. inhibition, % at 10 µM. 140,000 compounds, 0.6% hits. AID 1347404; in the data active = inhibition above about 25%
# Target sequence (P62877 whole entry, looked up): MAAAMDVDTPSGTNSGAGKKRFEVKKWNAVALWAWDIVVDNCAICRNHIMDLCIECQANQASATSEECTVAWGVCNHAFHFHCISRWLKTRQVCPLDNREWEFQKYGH
# Target sequence (Q13616 whole entry, looked up): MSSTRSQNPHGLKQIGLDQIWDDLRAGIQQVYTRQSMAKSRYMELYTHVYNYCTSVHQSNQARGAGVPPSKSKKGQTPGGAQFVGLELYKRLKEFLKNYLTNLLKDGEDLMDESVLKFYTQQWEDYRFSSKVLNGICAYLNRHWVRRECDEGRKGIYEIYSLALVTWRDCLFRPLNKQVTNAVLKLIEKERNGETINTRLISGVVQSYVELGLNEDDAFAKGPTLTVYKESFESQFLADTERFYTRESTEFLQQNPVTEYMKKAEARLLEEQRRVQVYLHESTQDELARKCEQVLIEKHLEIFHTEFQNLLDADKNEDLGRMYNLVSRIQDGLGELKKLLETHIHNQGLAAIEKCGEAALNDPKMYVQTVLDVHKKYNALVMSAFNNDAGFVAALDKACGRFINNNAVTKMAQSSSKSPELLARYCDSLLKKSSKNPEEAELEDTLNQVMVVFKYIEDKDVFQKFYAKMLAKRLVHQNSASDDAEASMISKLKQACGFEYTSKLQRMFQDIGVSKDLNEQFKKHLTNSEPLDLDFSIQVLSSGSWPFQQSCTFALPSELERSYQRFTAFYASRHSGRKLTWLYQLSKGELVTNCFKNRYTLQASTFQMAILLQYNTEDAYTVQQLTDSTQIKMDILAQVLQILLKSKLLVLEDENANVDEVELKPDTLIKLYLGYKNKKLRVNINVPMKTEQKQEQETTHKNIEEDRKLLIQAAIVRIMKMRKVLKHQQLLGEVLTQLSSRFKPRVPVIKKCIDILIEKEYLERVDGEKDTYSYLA
# An asterisk follows results filed as active.
SMILES,RBX1-CUL1 inh
CC(=O)n1nc(-c2ccc(Cl)cc2)nc1N,-5.5
CCc1cccc(C)c1-n1c(C)cc(/C=C2\C(=O)NC(=S)N(c3ccccc3F)C2=O)c1C,-7.7
CN=C1CC=CC=C(C(=O)/C=C/c2cc(C)ccc2C)C1=O,3.1
O=c1[nH]c2ccc(Cl)cc2c(-c2ccccc2)c1-c1cc(-c2ccc(Cl)cc2)c2ccccc2n1,-5.4
CCOc1ccc(NC(=O)c2sc3nc4cc(C)ccc4cc3c2N)cc1,-7.0
CC(C)(C)c1cc(C(=O)N/N=C/c2ccc(O)cc2O)n[nH]1,1.1
O=C1NN(c2cccc(Cl)c2)C(=O)/C1=C\c1ccc(-c2ccc(C(=O)O)c(Cl)c2)o1,44.1*
c1ccc(C(CC2CN(Cc3cnc[nH]3)CCO2)c2ccccc2)cc1 (stereo unspecified),-2.0
COc1cccc(CC(C2CCN(C(=O)/C=C/c3ccc(F)cc3)CC2)N(C)C(=O)CC(C)C)c1 (stereo unspecified),2.5
O=C1S/C(=C\c2cc(Cl)c(O)c(Cl)c2)C(=O)N1c1ccc(Cl)cc1,22.2
COc1ccc(C2CC(=O)C(C=NCCCN3CCOCC3)C(=O)C2)cc1 (stereo unspecified),9.8
COc1ccc(S(=O)(=O)Nc2cc(Sc3ncn[nH]3)c(O)c3ccccc23)cc1,96.8*
COc1ccc(-c2csc(NC(=O)COc3ccccc3Cl)n2)cc1Br,2.3
Cn1nccc1C(=O)n1cnc2ccccc21,-8.6
COC(=O)c1ccc2c(c1)C1C=CCC1C(c1ccc([N+](=O)[O-])cc1)N2 (stereo unspecified),2.1
COc1cc(CNc2ccc(N3CCCC3)cc2)cc(Cl)c1OCc1ccc(F)cc1,-12.1
O=C1OC(c2cccc3ccccc23)=N/C1=C/c1ccc([N+](=O)[O-])cc1[N+](=O)[O-],-3.2
COc1ccc2c(c1)C(=O)Cc1ccccc1S2,3.1
CCOc1cc(/C=C2\C(=O)NN(c3ccccc3)C2=O)cc(Br)c1OCCCOc1ccc(Cl)cc1,-15.1
CCOc1ccc(-c2cn3c(n2)sc2cc(C(=O)NCCCN4CCCCCC4)ccc23)cc1,42.4*
CN(C)S(=O)(=O)N1CCC(C(=O)Nc2cc(Cl)cc(Cl)c2)CC1,9.1
CCOc1cc(C2C3=C(N=C(C)C2C(=O)OC)c2ccccc2C3=O)ccc1OC (stereo unspecified),-6.4
O=C(N/N=C/c1ccc(Cl)cc1Cl)c1ccc(O)c(O)c1,3.8
CCn1ncc(NC(=O)Cn2cc(-c3cccnc3)cn2)n1,-1.2
Cc1ccccc1/C=C/C(=O)C1C=C(Br)C=C(Br)C(=O)C1=O (stereo unspecified),53.7*
SMILES,RBX1-CUL1 inh
Cc1cc(/C=C2\C(=O)NC(=S)N(C)C2=O)c(C)n1-c1ccccc1F,2.4
CCSC1=N/C(=C\c2ccc(C(=O)O)cc2)C(=O)S1,3.4
Cc1ccc(C(=O)/C=C/c2ccco2)c(O)c1,33.8*
COc1ccc(C2C(C(=O)c3ccc(C)o3)C(=O)C(=O)N2CC2CCCO2)cc1OC (stereo unspecified),-2.4
O=c1ccc(=O)n(-c2ccccc2)[nH]1,4.9
CC1=NN(c2ccccc2)C(=O)C1C=Nc1ccccc1-c1nnc(SCc2ccccc2)[nH]c1=O (stereo unspecified),36.6*
Cc1cc(Br)c(NC(=O)CN2CCC(C)CC2)cc1C,5.3
CC1=NN(c2ccc(F)cc2)C(=O)C1C=Nc1cccc2ccccc12 (stereo unspecified),-8.2
CCOC(=O)[C@@H]1Nc2ccc(Br)cc2[C@@H]2C=CC[C@H]12,1.9
N#Cc1ccccc1COc1ccc(Br)cc1C1c2cc3c(cc2OC(=N)C1C#N)OCO3 (stereo unspecified),-4.9
CC(C)(C)c1cc(Br)ccc1OCC(=O)Nc1ccccc1,0.1
CCCCC1(c2ccccc2)NC(=S)N(c2ccccc2)N1 (stereo unspecified),-7.5
CCOc1cc(C(c2c(C)[nH]n(-c3ccccc3)c2=O)c2c(C)[nH]n(-c3ccccc3)c2=O)ccc1O,38.9*
COc1ccccc1NC(=O)c1c(NCc2ccc(C)o2)sc2c1CCCCC2,23.5
Cc1ccc(-c2cc(C(=O)NC(C)C34CC5CC(CC(C5)C3)C4)c3ccccc3n2)o1 (stereo unspecified),0.1
COc1ccc(OC)c(NC(=O)c2c(NCc3sccc3C)sc3c2CCCCC3)c1,3.0
CCOc1cc(-c2ccc(O)cc2)cc(=O)c2c(C)oc(C)c12,-17.6
O=C(COC(=O)c1ccc(C(O)c2ccccc2)cc1)c1ccccc1 (stereo unspecified),32.3*
O=C(O)CSc1cc(NS(=O)(=O)c2ccc3ccccc3c2)c2ccccc2c1O,89.4*
O=C(O)CCSc1nnc(-c2ccc([N+](=O)[O-])o2)o1,1.8
CSc1ccc(C(=O)/C=C/c2ccccc2)cc1,2.8
COc1cc(/C=C2\C(=O)NN(c3ccccc3)C2=O)cc(Br)c1OC(=O)C12CC3CC(CC(C3)C1)C2,27.4*
CCOc1cc(/C=C2\C(=O)NN(c3ccccc3)C2=O)cc(Br)c1OCCCOc1ccc(C)cc1,16.6
Cc1c(/C=C2/SC(=O)N(C(C)C)C2=O)c2ccccc2n1Cc1ccccc1C#N,-1.0
Cc1cccc(COc2ccccc2/C=C2\C(=O)NN(c3ccccc3)C2=O)c1,8.2
SMILES,RBX1-CUL1 inh
CCOc1ccc(NC(=S)Nc2ccc3nsnc3c2)cc1,50.7*
Cc1ccc(N2C(=O)/C(=C/c3ccc(-c4ccccc4)o3)C(=O)NC2=S)cc1Cl,-2.4
O=C1C(=O)N(c2nccs2)C(c2ccc(Cl)cc2)C1C(=O)c1ccccc1 (stereo unspecified),63.6*
O=C(N/N=C/c1ccc2ccccc2c1)c1ccccc1,-6.9
C=C(C)COc1ccccc1C(=O)Nc1ccccc1O,6.8
Cc1nnc(N2C(=O)C(=O)C(C(=O)c3cc4ccccc4o3)C2c2ccc(Cl)c(Cl)c2)s1 (stereo unspecified),-8.7
FC(F)(F)c1ccc2nc(-c3ccc(Br)cc3)cn2c1,-1.6
CC1=CC(=Cc2c(O)n(-c3cccc(Cl)c3Cl)c(=S)[nH]c2=O)C(C)=N1,92.9*
